# Source: the supplement of paper PMC10127200
# Values joined by “and” are separate entries in the source; they are usually repeats but may differ in a detail not shown here. Identical values can stand only once. Counter-ions that a name gives are not always drawn.
# Experiments:
# Experiment in all cases: Euclidean distance of Cell Painting phenotypic profile (signed KS, 77 features) to DMSO centroid (dimensionless distance); 5 or 10 uM (library dependent); higher = stronger phenotypic change vs DMSO (phenoactivity)
# Details in all cases: 48 h
# 786-O = system: 786-O
# Summary of the method: (§1)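 Phenoactivity is defined as the Euclidean distance from a compound profile to the median vehicle profile. Each profile comprised 77 Harmony features, scored as signed Kolmogorov-Smirnov statistics versus same-plate vehicle wells, then plate-position corrected, correlation-weighted and replicate-averaged at the top dose. Five cancer lines and one healthy fibroblast line were exposed to library compounds for 48 h at 10 or 5 uM (0.1% DMSO final).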
# A549 = system: A549
# Summary of the method: as §1
# DU145 = system: DU145
# Summary of the method: as §1
# FB = system: FB
# Summary of the method: as §1
# HEPG2 = system: HEPG2
# Summary of the method: as §1
# OVCAR4 = system: OVCAR4
# Summary of the method: as §1
Structure (SMILES),Euclidean distance (786-O),Euclidean distance (A549),Euclidean distance (DU145),Euclidean distance (FB),Euclidean distance (HEPG2),Euclidean distance (OVCAR4)
Oc1ccc(O)cc1 [Hydroquinone],1.49,1.06,1.21,1.36,1.04,1.09
Cc1cc(C)nc(NS(=O)(=O)c2ccc(N)cc2)n1 [Sulfamethazine Sodium Salt],0.877,0.792,0.732,0.878,0.494,1.38
CC(CCc1ccccc1)NCC(O)c1ccc(O)c(C(N)=O)c1 (stereo not given) [Labetalol HCl],1.08,0.727,0.701,1.03,0.361,1.22
CCCCCNC(=N)N/N=C/c1c[nH]c2ccc(OC)cc12 [Tegaserod Maleate],5.85,4.48,5.39,6.34,4.98,5.08
Cc1ccc(NC(=O)c2ccc(CN3CCN(C)CC3)cc2)cc1Nc1nccc(-c2cccnc2)n1 [Imatinib (STI571)],1.85,1.68,1.9,2.04,1.78,1.48
Cn1cc(-c2ccc3ncc(Cc4ccc5ncccc5c4)n3n2)cn1,1.26,0.825,0.747,0.784,1.92,1.31
CN[C@@H]1[C@H](O)[C@H](NC)[C@H]2O[C@@]3(O)C(=O)C[C@@H](C)O[C@H]3O[C@@H]2[C@H]1O [Spectinomycin HCl],0.726,0.814,1.28,1.21,0.977,1.02
CC(=O)O[C@H]1C(=O)[C@@]2(C)[C@H]([C@H](OC(=O)c3ccccc3)[C@]3(O)C[C@H](OC(=O)[C@H](O)[C@@H](NC(=O)c4ccccc4)c4ccccc4)C(C)=C1C3(C)C)[C@]1(OC(C)=O)CO[C@@H]1C[C@@H]2O [Paclitaxel],3.07,2.6,4.23,2.69,2.08,2.73
OCc1ccccc1O[C@@H]1O[C@H](CO)[C@@H](O)[C@H](O)[C@H]1O [Salicin],1.17,0.655,0.503,0.638,0.419,1.21
CCCCCOc1ccccc1/C(=C\SC)n1ccnc1 [Neticonazole Hydrochloride],1.28,1.44,0.848,0.825,1.31,1.05
C/C=C1/[C@H](O[C@@H]2O[C@H](CO)[C@@H](O)[C@H](O)[C@H]2O)OC=C(C(=O)OC)[C@H]1CC(=O)OCCc1ccc(O)c(O)c1 [Oleuropein],0.802,0.844,0.63,0.971,0.64,1.46
O=C(NCc1ccc(Oc2ccccc2)cc1)c1nc(-c2cc(Br)c(O)c(Br)c2)no1,0.904,1.1,0.858,0.788,1.55,1.21
COc1cc(O)c(C(=O)Nc2nc(C(=O)NCCN(C(C)C)C(C)C)cs2)cc1OC [Acotiamide],1.22,0.413,0.881,0.785,0.356,0.831
Nc1ccc(S(=O)(=O)Nc2cnc3ccccc3n2)cc1 [Sulfaquinoxaline sodium],0.778,0.727,1.65,1.36,0.697,0.684
CCc1nc(C(N)=O)c(Nc2ccc(N3CCC(N4CCN(C)CC4)CC3)c(OC)c2)nc1NC1CCOCC1 [Gilteritinib (ASP2215)],2.93,3.06,3.49,3.66,3.86,2.89
CCOc1cc2ncc(C#N)c(Nc3ccc(OCc4ccccn4)c(Cl)c3)c2cc1NC(=O)/C=C/CN(C)C [Neratinib (HKI-272)],2.26,2.39,2.02,4.01,0.96,2.16
O=C1NCCc2[nH]c(-c3ccncc3)cc21,3.08,0.97,1.24,3.06,2.81,3.15
CC(=O)c1c(C)c2cnc(Nc3ccc(N4CCNCC4)cn3)nc2n(C2CCCC2)c1=O,5.92 and 5.88,3.42 and 3.04,5.03 and 4.42,6.3 and 5.78,5.39 and 4.73,5.52 and 5.47
Cn1cc(C2=C(c3cn(CCCSC(=N)N)c4ccccc34)C(=O)NC2=O)c2ccccc21 [Ro 31-8220 Mesylate],2.7,3.02,2.58,2.92,3.24,2.82
C[C@H]1COc2c(N3CCN(C)CC3)c(F)cc3c(=O)c(C(=O)O)cn1c23 [Levofloxacin],1.07,1.12,0.658,0.922,0.532,1.03
O=C(/C=C/c1ccc(CN(CCO)CCc2c[nH]c3ccccc23)cc1)NO [LAQ824 (Dacinostat)],2.61,4.89,4.56,3.59,4.12,3.09
NS(=O)(=O)c1cc2c(cc1Cl)N=CNS2(=O)=O [Chlorothiazide],1.21,0.957,1.22,1.35,0.662,0.734
COc1ccc(S(=O)(=O)N(C(C)=O)c2ccccc2/C=C/c2cc[n+]([O-])cc2)cc1,2.93,2.94,4.01,2.75,3.08,2.97

Structure (SMILES),Euclidean distance (786-O),Euclidean distance (A549),Euclidean distance (DU145),Euclidean distance (FB),Euclidean distance (HEPG2),Euclidean distance (OVCAR4)
CC(C)NCC(O)COc1cccc2ccccc12 (stereo not given) [Propranolol HCl],1.23,0.818,0.949,0.645,0.798,1.01
C[C@]12CCC3=C4CCC(=O)C=C4CC[C@H]3[C@@H]1CC[C@@]2(O)CC#N [Dienogest],1.53,0.862,1.61,1.08,1.12,1.39
CC[C@H](NC(=O)[C@H](C)NC)C(=O)N1C[C@@H](O)C[C@H]1Cc1c(-c2[nH]c3cc(F)ccc3c2C[C@@H]2C[C@H](O)CN2C(=O)[C@H](CC)NC(=O)[C@H](C)NC)[nH]c2cc(F)ccc12 [Birinapant],1.15,1.08,2.69,1.06,2.95,1.97
CCN1C[C@H](C)n2c(c(O)c3c(=O)n(Cc4ccc(F)c(Cl)c4)nc(C(=O)NC)c32)C1=O,1.08,0.61,1.05,0.927,0.645,1
CCCCCCCCCCCCCCCCn1cc[n+](Cc2ccccc2)c1C,3.58,4.18,2.89,2.94,4.61,4.19
Nc1nc(=O)n([C@@H]2CS[C@H](CO)O2)cc1F [Emtricitabine],1.06,0.783,0.954,0.924,0.432,1.08
O=C(O[C@@H]1Cc2c(O)cc(O)cc2O[C@@H]1c1ccc(O)c(O)c1)c1cc(O)c(O)c(O)c1 [(-)-Epicatechin gallate],1.61,0.725,1.16,1.3,0.724,0.782
CC(=O)CCCCn1c(=O)c2c(ncn2C)n(C)c1=O [Pentoxifylline],1.07,0.613,1.06,1.39,0.754,1.67
CC(=O)OC[C@H]1O[C@@H]([S-])[C@H](OC(C)=O)[C@@H](OC(C)=O)[C@@H]1OC(C)=O.CCP(CC)CC.[Au+] [Auranofin],5.67,4.89,6.36,6.74,3.39,5.08
N#Cc1cc(CN2CCC(Nc3ncnc4sc(Cl)cc34)CC2)ccc1F,0.974,1.39,1.03,1.19,1.15,1.37
CN(C)c1ccc(-c2nc3ncc(Cl)c(N4CCN(CC(=O)Nc5nccs5)CC4)c3[nH]2)cc1,1.74,1.55,1.32,1.56,0.715,1.59
CCCN(CCc1cccs1)[C@H]1CCc2c(O)cccc2C1 [Rotigotine],0.962,0.896,0.662,0.9,0.437,0.97
CCn1c(N)c(C(=O)NC)c(=O)c2ccc(C#CC(C)(O)COC)nc21 (stereo not given),0.634,0.765,0.681,1.97,1.53,0.668
CC(=O)Nc1nnc(S(N)(=O)=O)s1 [Acetazolamide],1.03,0.669,0.642,0.704,0.604,1.08
CCCc1nn(C)c2c(=O)[nH]c(-c3cc(S(=O)(=O)N4CCN(C)CC4)ccc3OCC)nc12 [Sildenafil Citrate],1.87,1.4,1.4,0.899,0.957,1.28
CC1=NN(c2ccccc2)C(=O)C1 [Edaravone],1.25,1.04,0.819,0.807,1.31,1.02
C=CCOc1ccccc1OCC(O)CNC(C)C (stereo not given) [Oxprenolol HCl],0.863,0.819,1.56,1.21,0.783,0.994
Cn1cc(/C=C2\C(=O)Nc3cccnc32)c2ccccc21,0.739,1.41,1.16,1.5,0.771,1.53
CCCN[C@H]1CCc2nc(N)sc2C1 [Pramipexole dihydrochloride],0.969,0.801,1.16,1.09,0.46,1.16
CN(C(=O)c1c(O)c2ccccc2n(C)c1=O)c1ccccc1 [Roquinimex],0.929,0.796,1.13,1.32,0.76,0.974
CC(C)Oc1ccc2c(=O)c(-c3ccccc3)coc2c1 [Ipriflavone (Osteofix)],1.22,1.44,1.15,1.17,0.723,2.28
CN(C)CCCN1c2ccccc2Sc2ccc(C(F)(F)F)cc21 [Triflupromazine hydrochloride],1.77,1.63,1.6,2.36,1.76,1.47
